Values joined by “and” are separate entries in the source; they are usually repeats but may differ in a detail not shown here. Identical values can stand only once. The whole screen tested about 320,000 compounds, of which about 22,000 (6.9%) were called active. A call without a number means that no potency is given here. Roughly 27% stayed inconclusive and do not appear here. Calls follow the shape of the dose curve; as a rule, active = well fitted inhibition curve with a large enough effect; inconclusive = small, poorly fitted or top-dose-only effect, or another doubt; inactive = no such curve, though single readings can be large or run the other way. This excerpt belongs to a sample that is enriched for actives. Where a structure was tested more than once in an assay, its records may differ in their call.
assay: Primary qHTS for delayed death inhibitors of the malarial parasite plastid, 96 hour incubation; settings: P. falciparum luciferase reporter growth; series mostly up to 28.7 µM
How it was run: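 Parasite growth measured via integrated firefly luciferase reporter in P. falciparum. Infected erythrocytes at 2% hematocrit, 0.05% parasitemia final were treated 96 hours at 37 C under 5% CO2, and luminescence was read.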
Potency is read from the fitted curve at half-maximal effect.

Compound | Potency
COc1ccc(OCc2cccc(C(=O)N3CCCC3)c2)cc1 | inactive
COc1cc(NC(=O)N2CCOCC2)cc(OC)c1 | inactive
Cc1cccc(C)c1NC(=O)CSc1nc2c([nH]1)c(=O)n(C)c(=O)n2C | inactive
CCC(=O)N(CCc1ccccc1)Cc1cc2cc(C)ccc2[nH]c1=O | inactive
Cc1ccc(OCC(=O)N2CCN(S(=O)(=O)c3ccc(Cl)s3)CC2)cc1C | 9.28 µM (active)
Nc1c(C(=O)OCC(=O)Nc2ccc(OC(F)F)cc2)[nH]c(=O)[nH]c1=O | inactive
CN(CC(=O)Nc1cccc(F)c1)C(=O)C1=COCCO1 | inactive
COc1ccc(C(CC(=O)N2CCN(c3ccccc3)CC2)c2c(O)cc(OC)cc2OC)cc1 (stereo not drawn) | 11.7 µM (active)
O=C(NNc1ccccc1Cl)C(O)(c1cccc(C(F)(F)F)c1)c1cccc(C(F)(F)F)c1 | 2.62 µM (active)
Cc1cc2c(cc1S(=O)(=O)CCC(=O)NCc1ccccc1)OCC(=O)N2 | inactive
COc1ccc(NC(=O)Nc2ccc3nsnc3c2)cc1 | inactive
Cc1nn(Cc2ccccc2)c(C)c1NS(=O)(=O)c1ccccc1 | 10.4 µM (active)
O=C(CCNS(=O)(=O)c1ccccc1)NCCCc1ccccc1 | inactive
O=C(C1CCN(S(=O)(=O)c2ccc(Br)s2)CC1)N1CCN(C2CCCCC2)CC1 | 4.65 µM (active)
Cc1n[nH]c(=O)c2c(NC(=O)CSc3ccccc3F)oc(C)c12 | inactive
O=C(Nc1ccccn1)C1CCN(S(=O)(=O)c2ccc3c(c2)OCCO3)CC1 | inactive
O=C(NCc1ccccc1)C1CCN(C(=O)Cc2ccccc2)CC1 | inactive
CCc1ccc(C(=O)NN=C2CCCCCC2)s1 | inactive
CCOC(=O)C1=C(CN2CCc3ccccc32)NC(=O)NC1c1cccc([N+](=O)[O-])c1 (stereo not drawn) | 8.28 µM (active)
COc1ccccc1CNC(=O)C1CCN(C(=O)[C@@H]2Cc3ccccc3CN2)CC1 | inactive
Cc1c(NC(=O)Nc2ccccc2)cccc1[N+](=O)[O-] | inactive
Cc1ccc(Cl)c(OCC(=O)NN2CCN(C)CC2)c1 | inactive
Cc1cccc(NC(=O)CN2CCN(C(=O)C3CCN(C(=O)/C=C/c4ccccc4)CC3)CC2)c1C | inactive
Cc1cc(C(=O)NCCc2ccc(Cl)cc2)n(-c2ccccc2)n1 | inactive
CCOc1ccccc1N(CC(=O)Nc1ccccc1C(=O)OC)S(C)(=O)=O | inactive
COc1ccc(-c2noc(CNC(=O)C(C)Oc3ccccc3)n2)cc1 (stereo not drawn) | 13.1 µM (active)

Compound | Potency
O=C(NCCCN1CCOCC1)c1ccc2c(c1)N(Cc1cccc(F)c1)C(=O)c1ccccc1S2 | inactive
CC1CCC(CN2CCN=C2N(C)C)CC1 (stereo not drawn) | inactive
CCOc1ccc2[nH]c3nc(SCC(=O)NC4CCCC4)nnc3c2c1 | inactive
CCOc1ccc(C(C)=O)cc1COC(=O)CN1C(=O)NC2(CCCC2)C1=O | 5.22 µM (active)
CCOC(=O)CNc1nc2ccccc2n2c(C)nnc12 | inactive
O=C(CCN1C(=O)C2C3CCC(C3)C2C1=O)Nc1ccc(Cl)cc1Cl (stereo not drawn) | 7.38 µM (active)
Cc1cc(NC(=O)CCC(=O)N(CC(=O)NCC2CCCO2)c2ccccc2)no1 (stereo not drawn) | inactive
O=C(N/N=C/c1sc(N2CCCCC2)nc1-c1cccs1)c1cccnc1 | 2.08 µM (active)
CC1=CC(C)(C)NC(=S)N1NC(=O)c1ccccc1Cl | inactive
CCc1cccc(CC)c1NC(=S)Nc1ccc2cn[nH]c2c1 | inactive
CCOc1ccc(NC(=O)CCC(=O)N/N=C/c2ccc([N+](=O)[O-])s2)cc1 | 4.15 µM (active)
Cn1nc(C(F)(F)F)c(-c2ccc(F)cc2)c1NC(=O)CSCC(=O)O | inactive
CCN(CC(=O)Nc1c(F)cccc1F)C(=O)c1ccc(Sc2nncn2C)c([N+](=O)[O-])c1 | inactive
O=C(CSc1ncn[nH]1)Nc1nc(-c2cccc([N+](=O)[O-])c2)cs1 | inactive
COC(=O)C1=C(c2ccc(F)cc2OCc2ccccc2)C[C@@H]2CC[C@H]1N2C(=O)NCc1ccc2[nH]ccc2c1 | 5.86 µM (active)
CC(=O)N1CCc2cc(S(=O)(=O)Nc3ccccc3N3CCN(C)CC3)ccc21 | inactive
Cc1ccc(-c2nn(C(C)(C)C)c3ncnc(N)c23)cc1 | 2.33 µM (active)
COc1cccc(N(C(=O)C2COc3ccccc3O2)C(C(=O)NC2CCCCC2)c2ccc(O)cc2)c1 (stereo not drawn) | inactive
Cc1ccc2nc(NC(=O)C3CSC4(C)CCC(=O)N34)sc2c1 (stereo not drawn) | inactive
C=CCN1CCN(C(=O)CCCc2ccccc2)CC1 | inactive
CCCC[N+]1(C)C2CC(OC(=O)C(CO)c3ccccc3)CC1C1OC12 (stereo not drawn) | inactive and 1.2 µM (active)
O=C(CN1CCOCC1)Nc1cc(Cl)ccc1Cl | inactive
CCSc1nc2sc3c(c2c(=O)n1-c1ccc(C)cc1)CCN(C)C3 | 0.928 µM (active)
CC(C)(C)[Si](OCC[C@@H]1C[C@@]1(C)[C@@H](NP(=O)(c1ccccc1)c1ccccc1)c1ccccc1)(c1ccccc1)c1ccccc1 | 2.33 µM (active)
Cc1ccc2c(c1)N(CC(=O)N1CCOCC1)C(=O)CO2 | inactive
O=C(NNC(=O)c1cnccc1C(F)(F)F)c1ccc(Cl)cc1 | inactive

Compound | Potency
CCCC(O)(CCC)C(=O)NN(C(=O)CCl)c1cccc(C)c1 | 1.04 µM (active)
Cn1c2c(c(=O)n(C)c1=O)C(c1cccc([N+](=O)[O-])c1)Nc1ccccc1O2 (stereo not drawn) | inactive
CC(Oc1ccc(F)cc1)C(=O)Nc1cc(S(=O)(=O)N2CCOCC2)ccc1N1CCN(C)CC1 (stereo not drawn) | inactive
COc1ccc(CNC(=O)CSc2n[nH]c(N)n2)cc1OC | inactive
O=C(COC(=O)c1ncc(Cl)c(Cl)c1Cl)NC1CCS(=O)(=O)C1 (stereo not drawn) | inactive
CC1CN(C(=O)COC(=O)c2cccc(NS(=O)(=O)c3ccccc3)c2)CC(C)O1 (stereo not drawn) | inactive
COc1ccccc1N(CC(=O)Nc1ccccc1C(=O)N1CCCC1)S(C)(=O)=O | 9.28 µM (active)
COc1ccc(C)cc1NC(=O)CNCc1cccs1 | 11.7 µM (active)
O=C(N/C(=C\c1ccc([N+](=O)[O-])cc1)C(=O)N1CCCCC1)c1ccco1 | inactive
O=C(CNCc1cccs1)Nc1cc(S(=O)(=O)N2CCCC2)ccc1Cl | inactive
Cc1cc(=O)oc2ccc(OCC(=O)O)cc12 | inactive
COC(=O)c1sccc1NC(=S)Nc1ccc(C)cc1 | inactive
O=C(CN1CCN(S(=O)(=O)c2ccc(Cl)s2)CC1)N1CCCCC1 | inactive
Cc1ccc(NC(=O)C2CCCN2S(=O)(=O)c2cccc3cccnc23)c(C)c1 (stereo not drawn) | inactive
Cc1cc(C)c2[nH]c(=O)c(C(c3nnnn3Cc3ccc4c(c3)OCO4)N3CCCC3)cc2c1 (stereo not drawn) | inactive
Cc1ccc(OCC(=O)N2CCN(C(=O)c3cccnc3)CC2)cc1 | inactive
Nc1nnc(SCC(=O)NCC(=O)Nc2ccc(F)c(F)c2F)s1 | inactive
COc1ccc(CCNS(=O)(=O)c2cccc([N+](=O)[O-])c2)cc1 | inactive
COc1ccc(CN2CCCC(C(=O)N3CCCCC3)C2)cc1 (stereo not drawn) | inactive
CN1C2CCC1CC(NC(=O)c1ccc([N+](=O)[O-])cc1)C2 (stereo not drawn) | inactive
COc1ccccc1NC(=O)CN(c1ccccc1OC)S(=O)(=O)c1ccccc1 | inactive
C/C=C/C(=O)OCc1csc(CC(=O)Nc2ccccc2C)n1 | inactive
Cc1ccc(S(=O)(=O)N/N=C(\c2ccccc2)C2CC2)cc1 | inactive
C=CCNC(=S)NNC(=O)c1ccc(Br)o1 | inactive
CN1C(=O)c2ccc(C(=O)Nc3ccc(Br)cn3)cc2C1=O | inactive
O=C(Nc1ccccc1[N+](=O)[O-])C1C(c2ccccc2)=C1c1ccccc1 | 13.1 µM (active)

Compound | Potency
COc1ccc(-c2nc3cc([N+](=O)[O-])ccc3o2)cc1OC | inactive
COc1ccc2c(c1)C(C)=CC(C)(C)N2C(=O)CNCc1ccc2c(c1)OCO2 | inactive
COc1ccc(NC(=O)NCc2ccc3c(c2)OCO3)c(OC)c1 | inactive
CCOc1ccc(/C=N/NC(=O)C(C)Sc2ccccn2)cc1OCC (stereo not drawn) | inactive
COC(=O)CNS(=O)(=O)c1ccc(OC)cc1 | inactive
FC(F)(F)c1cccc(Cc2noc(CN3CCC(N4CCCCC4)CC3)n2)c1 | inactive
COc1ccc(CNc2nnnn2C)cc1 | inactive
CN1CCc2cc3c(cc2[C@H]1[C@@H]1OC(=O)c2c1ccc1c2OCO1)OCO3 | inactive
O=C1OCC2=C1C(c1ccccc1)CC(=O)N2c1cccc(F)c1 (stereo not drawn) | inactive
Cc1cc2c(cc1S(=O)(=O)NCc1ccc(Cl)cc1)OCC(=O)N2 | inactive
CCc1c(C)nc(N)n2c(SCC(=O)NC3CCCCC3)nnc12 | inactive
COc1ccc2oc(=O)c(C(=O)NCc3ccccn3)cc2c1 | inactive
O=C(CCCN=C1NS(=O)(=O)c2ccccc21)OCC(=O)c1ccc(F)c(F)c1 | inactive
COc1ccc(NC(=O)C2C3CCC(O3)C2C(=O)O)cc1OC (stereo not drawn) | inactive
CCOc1ncccc1C(=O)OCC(=O)Nc1cccc(S(=O)(=O)N2CCCCCC2)c1 | inactive
Cc1cnc(NC(=O)c2ccc(Cl)nc2)s1 | inactive
COc1ccc(-c2nc(CS(=O)CC(=O)N3CCC4(CC3)OCCO4)c(C)o2)cc1 (stereo not drawn) | inactive
Cc1cc(NC(=O)CCC(=O)N(Cc2ccccc2)C(C(=O)NC2CCCC2)c2ccc(C)o2)no1 (stereo not drawn) | inactive
Nc1c(C(=O)NCc2ccccc2)nnn1Cc1cccc(Cl)c1 | inactive
COc1ccc(C(=O)NNc2cc(C)nc(NNC(=O)c3ccc(OC)cc3)n2)cc1 | inactive
C[N+]1(C)CCOC(O)(c2ccc(-c3ccc(C4(O)C[N+](C)(C)CCO4)cc3)cc2)C1 (stereo not drawn) | 5.86 µM (active)
COc1ccc(Sc2nc(-c3ccccc3)ncc2OC)cc1 | inactive
CCN(CCNC(=O)C1=C(C)C(=O)OC12CCC(C)CC2)c1ccccc1 (stereo not drawn) | inactive
CCc1noc(C)c1C(=O)N1CCCSC1=Nc1ccccc1OC | inactive
O=S(=O)(NC(=S)Nc1ccccc1)c1ccc(F)cc1 | inactive

Source: PubChem BioAssay AID504834 (National Center for Advancing Translational Sciences (NCATS), 2011)
